# Measurements: PubChem BioAssay AID1347139 (National Center for Advancing Translational Sciences (NCATS), 2019)
# The other results are listed elsewhere or left out. Records with an inconclusive call do not appear. A number with no mark means an inactive call. Active and inactive are the calls of the source. Calls follow the shape of the dose curve; as a rule, active = well fitted inhibition curve with a large enough effect; inconclusive = small, poorly fitted or top-dose-only effect; inactive = no such curve, though single readings can be large or run the other way.
# Test: qHTS of pediatric cancer cell lines to identify multiple opportunities for drug repurposing: Orthogonal 3D viability screen for TC32 cells
# Conditions: TC32 3D spheroid viability, PI/Hoechst imaging, 72 h; series mostly up to 30.7 µM; activity change, negative = less viable: at the top concentration
# Excerpt: Drug repurposing or repositioning has been offered as a strategy for drug development in oncology programs. This approach has special potential for childhood cancers and other rare or orphan diseases, where the expected return on new drug development has been a disincentive to pharmaceuticals. […] In this project we exploit the poly-pharmacology of drugs to discover new indications via phenotypic screening of a panel of 19 well-characterized cell lines derived from solid tumors seen in children and adolescents. The goal is to identify approved drugs with previously unrecognized anticancer properties that has the potential to reveal new mechanisms and biological processes involved in carcinogenesis or drug resistance. We employed a titration-based paradigm (quantitative high-throughput screening or qHTS), where all compounds were tested at multiple concentrations for their effect on cell viability. Concentration-response curves (CRCs) were derived directly from the primary screen, and both potency and efficacy values were used to identify compounds with robust bioactivity profiles. […] These two assays will be used to validate active compounds and assess the correlation of compound's potency in 2D vs 3D cultures on selected cell lines. Assay Submitter: Nathalia J. Martinez, National Center for Advancing Translational Sciences, National Institutes of Health, Rockville, MD, USA; email: natalia.martinez@nih.gov Shen, M et al. Quantitative high-throughput phenotypic screening of pediatric cancer cell lines identifies multiple opportunities for drug repurposing. Oncotarget 2017 Dec 19;9(4):4758-4772. PMID 29435139.
# The cells were obtained from University of North Carolina (UNC), Pediatric Preclinical Testing Program (PPT), and Coriell Institute (CI). qHTS viability in 3D culture: Cells were assayed in phenol red-free growth media at a density of 1,000 cells/well, with the exception of Daoy, and SH-N-SH which were assayed at 1,500 cells/ well. Thirty muL of cells were dispensed into 384-well, ULA, round bottom plates (Corning) using a Multidrop dispenser. Plates were spun down at 1,000 rpm for 1 min and incubated at 37 degrees C, 5% CO2, under a humidified atmosphere for either 24 (Daoy) or 48 hours (all other cell lines) to allow spheroid formation. Ninety-two nanoliter of compounds and controls (neutral control DMSO or positive control bortezomib at final concentrations of 0.5 µM) were subsequently transferred via GNF Pintool. Plates were sealed using a breathable seal (Diversified Biotech, Dedham, MA) and incubated for 72 hours at 37 degrees C. Spheroid viability was first determined by high-content imaging using Hoechst 33342 and Propidium Iodide (PI, ThermoFisher Scientific), followed by addition of CellTiter-Glo 3D (Promega). Specifically, 3 µL/well of PBS containing a 1:500 dilution of both dyes was dispensed using Multidrop. Dyes were incubated for 1 hour before imaging using the Celigo Image Cytometer. Then, 20 µl of CellTiter-Glo 3D were added per well. Plates were incubated for 30 min at RT on a VWR microplate shaker (300 rpm) and analyzed for luminescence intensity using a ViewLux High-throughput CCD imager equipped with clear filters. Image analysis was done using the Celigo Tumorsphere 1+2+3 application software as previously described. […] The data were exported to Excel, and the average fluorescent intensities were used to calculate the ratio of PI over Hoechst, which was used to quantify viability. […]
SMILES,Potency,"activity change, negative = less viable [%]"
COC(=O)Nc1nc2ccc(Sc3ccccc3)cc2[nH]1,0.81 µM (active),–
CC[C@]1(O)C[C@@H]2CN(CCc3c([nH]c4ccccc34)[C@@](C(=O)OC)(c3cc4c(cc3OC)N(C)[C@H]3[C@@](O)(C(=O)OC)[C@H](OC(C)=O)[C@]5(CC)C=CCN6CC[C@]43[C@@H]65)C2)C1,0.0323 µM (active),–
CC(NCc1ccc2c(c1)nc(NC(=O)c1ccc(-c3cn[nH]c3)s1)n2CC(C)(C)O)C(C)(C)C (stereo not given),1.62 µM (active),–
C=C1C(=CC=C2CCC[C@]3(C)[C@@H]([C@H](C)C=C[C@H](C)C(C)C)CC[C@@H]23)C[C@@H](O)C[C@@H]1O,–,-17.7
CC[C@H]1CN2CCc3cc(OC)c(OC)cc3[C@@H]2C[C@@H]1C[C@H]1NCCc2cc(OC)c(OC)cc21,0.323 µM (active),–
